Measurements as given in PubChem BioAssay.

system: Sonic hedgehog protein (Shh); assay: Sonic hedgehog microarray binding compounds – biochemical, small-molecule microarray, 635/667 nm fluorescence, primary screen (AID 1151); settings: 635 nm fluorescence, higher = more signal;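 also: Shh protein binding to compounds spotted on small-molecule microarray slides; score combines spot fluorescence intensity with signal-to-noise across triplicate slides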

Row | Compound | composite z-score
1 | CC(=O)OC[C@H]1O[C@@H](ON=C(C)C)[C@H](OC(C)=O)[C@@H](OC(C)=O)[C@@H]1OC(C)=O | -0.856
2 | CC(C)=CCCC(C)=CCON=C1[C@H]2CCn3c(=O)n(-c4ccccc4)c(=O)n3[C@H]2[C@H](O)[C@@H]2O[C@H]12 | 1.38
3 | COC(=O)CC=C[C@@H](C)[C@@H](C=NOC[C@@H](C)[C@H](OCc1ccccc1)C(C)C)OC | 0.359
4 | CCOC(=O)CCN1C(=O)[C@H]2[C@H]3[C@H](O)[C@H](O)CC(=NO[C@@H]4O[C@H](CO)[C@@H](O)[C@H](O)[C@H]4O)[C@@H]3CC[C@H]2C1=O | 1.62
5 | COC(=O)[C@H](C)NC(=O)CCC1CC(OC(=O)NCc2ccc3c(c2)OCO3)CC2(CCCC(COC(=O)NCCc3ccc(Cl)cc3)O2)O1 (stereo partly drawn) | 0.579
6 | CC(CCN1CCCc2nc(C)c(C)cc21)=NOC[C@@H](O)COCc1ccco1 | 2.5
7 | CC(CCN1CCCCc2nc(C)c(C)cc21)=NO[C@@H](C)c1cc(-c2c(C)cc(C)cc2C)no1 | -0.235
8 | C[C@H]1CC[C@@H](C(=O)O)N[C@@H]1c1ccc(C#Cc2ccccc2)cc1 | 1.53
9 | COc1ccc(O[C@H]2C=C[C@@H](c3ccccc3)O[C@@H]2COC(=O)NCc2cccc3ccccc23)cc1 | 0.401
10 | CC(C)CON=C1C[C@@H](O)[C@@H](O)[C@@H]2[C@@H]3C(=O)N(C(C)(C)C)C(=O)[C@@H]3CC[C@@H]12 | 1.28
11 | CC(C)CON=C1[C@H]2CCn3c(=O)n(C)c(=O)n3[C@H]2[C@H](O)[C@@H]2O[C@H]12 | 0.637
12 | CCOC(=O)CCN1C(=O)[C@H]2[C@H]3[C@H](O)[C@H](O)CC(=O)[C@@H]3CC[C@H]2C1=O | 0.757
13 | CC1(C)O[C@H]2OC([C@H](O)CON3C(=O)c4ccccc4C3=O)[C@H](O)[C@H]2O1 (stereo partly drawn) | 0.0991
14 | COc1cccc([C@H](O)Cn2cc(-c3ccc(CON=C(C)C)cc3)nn2)c1 | -0.348
15 | COCC#Cc1ccc([C@@H]2N[C@H](C(=O)O)CC[C@H]2C)cc1 | 0.742
16 | O=C1C[C@H](c2ccccc2)[C@H](c2ccc(Br)cc2)O1 | 0.212
17 | CCCNC(=O)OC[C@H]1O[C@H](CCON=C[C@@H](NS(=O)(=O)c2ccc(C)cc2)[C@H](C)C=CCC(=O)OC)C=C[C@@H]1Oc1ccc(OC)cc1 | -0.0635

Row | Compound | composite z-score
18 | CCOC(=O)[C@H](Cc1ccccc1)NC(=O)CCC1CC(OC(=O)NCCc2ccc(F)cc2)CC2(CCCC(COC(=O)NCCOc3ccccc3)O2)O1 (stereo partly drawn) | 1.23
19 | C=CC[C@@H]1C=C[C@H](Oc2ccc(C)cc2)[C@@H](COC(=O)NCc2cccc3ccccc23)O1 | 0.701
20 | O=C1C2=CC[C@H]3C(=O)N(C[C@@H]4CCCO4)C(=O)[C@H]3[C@H]2[C@H](O)[C@@H]2O[C@H]12 | -0.331
21 | CSCC[C@@H]1NC(=O)CC=C[C@@H](C)COC(=O)[C@H](C)COC1=O | 2.45
22 | COC(=O)[C@H](Cc1ccccc1)NC(=O)[C@@H](C)CO | 0.643
23 | O=C1[C@H]2[C@H]3[C@H](O)[C@H](O)CC(=NOCc4ccccc4)[C@@H]3CC[C@H]2C(=O)N1c1cccc(Oc2ccccc2)c1 | 1.03
24 | CC(C)C(=O)N[C@H]1CCCN1C(=O)C=Cc1ccccc1 | 0.769
25 | CCN1C(=O)[C@H]2[C@H]3[C@H](O)[C@H](O)CC(=NOCC(C)C)[C@H]3CC[C@H]2C1=O | 0.599
26 | C#CCCCON=C1[C@H]2CCn3c(=O)n(Cc4cc5c(cc4Cl)OCO5)c(=O)n3[C@H]2[C@H](O)[C@@H]2O[C@H]12 | 1.08
27 | COC(=O)[C@H](C)NC(=O)CCC1CC(OC(=O)NCc2cccc3ccccc23)CC2(CCCC(COC(=O)NCCOc3ccccc3)O2)O1 (stereo partly drawn) | 0.334
28 | CO[C@H]1COC(=O)CC=C[C@@H](C)COC(=O)[C@H]2CCCN2C(=O)CC=C[C@H]1C | 1.79
29 | O=C1C[C@@H](O)[C@@H](O)[C@@H]2[C@@H]3C(=O)N(C4CCCCC4)C(=O)[C@@H]3CC[C@@H]12 | 0.684
30 | CN1CCc2nc(-c3ccccc3)c(-c3ccccc3)cc2C1 | 0.464
31 | CC(CCC(=O)OC[C@H]1O[C@H](C#Cc2ccccc2)C=C[C@@H]1Oc1ccc(C)cc1)=NOC(C)CN1CCCCc2nc(C)c(C)cc21 (stereo partly drawn) | 0.517
32 | CO[C@@H]1C=CCC(=O)N[C@@H](C)C(=O)OC[C@@H](OC)[C@H](C)C=CCC(=O)OC[C@H]1C | 2.06
33 | CO[C@@H]1[C@H](O)CO[C@H]1C=Cc1ccccc1 | -0.0147
